Source: PubChem
The full list was thinned out, with hits kept by preference.
mHTT CaM bind: mHTT-calmodulin interaction abrogation; AlphaScreen His-mHTT/GST-CaM binding, luminescence; inhibition, % at 15 µM; 190,000 compounds, 3.6% hits; AID 1671202;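 also: 0% = both proteins with DMSO and 100% = one protein alone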
Pf apPOL block: Pf-apPOL DNA polymerase inhibition; Recombinant Pf-apPOL, molecular beacon fluorescence, 1.5 h; inhibition, % at 10 µM; 210,000 compounds, 0.25% hits
* = called active by the depositor; nt = no result shown; ! = not active in a repeat. Rule as the data show it: active = inhibition above about 50%; inactive = the rest.

SMILES	mHTT CaM bind	Pf apPOL block
O=C(Nc1ccccc1)N1CCc2nc[nH]c2C1	6	-1
Cn1ccc2c(N3CCCCCC3)cc3c(c21)C1CCC3O1 (stereo not given)	66*	0
CC(C)CNC(=O)C1CCN(c2ccc(F)cc2)C1=O (stereo not given)	-4	3
Cc1ccc(N2CCN(C(=O)C3CCN(c4cc(=O)n(C)c(=O)n4C)CC3)CC2)c(C)c1	32	6
CCSC1=NC(=O)/C(=C2\C=Cc3ccccc3N2CC)S1	49	-17
COc1ccc(OC)c(C2Oc3c(OC)cccc3C3CC(c4cccs4)=NN32)c1 (stereo not given)	2	-13
Cc1ccnc(NC(=O)C2c3ccccc3C(=O)N3CCc4ccccc4C23)c1 (stereo not given)	31	-2
CCSc1sc(C(=O)OC)c2c1C(=NO)CC(C)(C)C2	nt	-14
Cc1cccc(C2=NN(c3ccc(Br)cc3)[C@@H](C(=O)N3CCOC3=O)[C@@H]2c2ccc(F)cc2)c1	76*	-7
COc1ccc(C2=C(Nc3ccc(C(N)=O)cc3)c3ccccc3C2=O)cc1	38	-1
CCN(CC)C(=O)CN1C(=O)C(=O)c2ccccc21	0	4
CC1=C(C(=O)Nc2cccc(C(F)(F)F)c2)C(c2ccncc2)C2=C(CCCC2=O)N1 (stereo not given)	-1	-1
COc1ccccc1/C=C/C=C1N=C(/C=C/c2cccc([N+](=O)[O-])c2)OC\1=O	19	2
CSc1sc(SC)c(Br)c1Br	-46	nt
c1ccc(-c2nc(-c3ccco3)[nH]c2-c2ccccc2)cc1	nt	9
CCc1ccc(CNC(=O)CC2CCN(C(=O)c3[nH]c(C)c(C)c3C)CC2)cc1	16	3
O=C(c1cc2ccccc2[nH]1)N1CCC2(CC1)NC(=O)N(Cc1ccc(Cl)cc1)C2=O	99*	-2
CCOC(=O)Oc1c(Cl)cc2oc(=O)sc2c1Br	54*	0
COc1ccc(C2Oc3ccc(Cl)cc3C3CC(c4ccco4)=NN32)cc1OC (stereo not given)	60*	-20
COCCCNC(=O)CN1C(=O)/C(=C/c2ccc(C(F)(F)F)cc2)Sc2ccccc21	56*	0
O=C(Nc1ccc(N2CCCN(C(=O)Cc3ccccc3)CC2)nc1)C1CCCC1	1	-4
OC(CN1CCN(c2ccccn2)CC1)c1ccc2c(c1)OCO2 (stereo not given)	3	-1
CC1=C/C(=C/c2ccc(-c3ccc(C)cc3)o2)C(=O)O1	85*	-3
O=S(=O)(Nc1ccc(F)cc1)c1ccc2[nH]c3c(c2c1)CCCC3	98*	-4
COc1ccc(C(OC(=O)c2cccc([N+](=O)[O-])c2)c2nccc3ccccc23)cc1 (stereo not given)	33	-8
SMILES	mHTT CaM bind	Pf apPOL block
COc1cccc(OC)c1OCC(O)CN1CCN(c2cccc(Cl)c2)CC1 (stereo not given)	53*	1
Cc1ccc(-c2ncc(C(=O)Nc3ccc(Cl)cc3)c(-c3ccncc3)n2)cc1	27	65*
O=C(Oc1ccc2c(c1)OC(=Cc1ccccc1Br)C2=O)c1ccco1	50*	-4
CCCn1cc2c3c(cccc31)CN(C(=O)c1cccc(F)c1)CC2	66*	0
COc1cccc(CNC(=O)C2(C)CCCN(C(=O)c3ccccc3Br)C2)c1 (stereo not given)	-4	0
CN1CCc2cc(C(CNC(=O)C(=O)Nc3cccc(C(F)(F)F)c3)N(C)C)ccc21 (stereo not given)	53*	-4
O=S(=O)(O)c1ccc(O)c2ncccc12	100*	-5
CC(=O)N1CCCC(c2ccnc(Nc3cccc(C)c3)n2)C1 (stereo not given)	11	-7
CCCn1cc2c3c(cccc31)CN(C(=O)Nc1cccc(OC)c1)CC2	1	-2
Cc1ccc(C)c(CN2C(=O)NC3(CCN(C(=O)c4cccn4C)CC3)C2=O)c1	18	-7
Cn1nccc1C#CCN1CCOCC1	-3	-8
CCOc1ccc(NC(NC(=O)c2cccs2)C(=O)c2ccccc2)cc1 (stereo not given)	56*	-1
COc1ccc(C)cc1NC(=O)CN1CCc2ccccc2C1C(=O)N1CCC(C)CC1 (stereo not given)	61*	-5
CC(=O)Nc1ccc(C2(C(=O)N3CCN(c4ccccc4)CC3)CCCCC2)cc1	91*	-1
CCN(CCNC(=O)CCN1N=C(c2ccc(C)cc2)CCC1=O)c1ccccc1	44	-8
CSc1nnc2c(n1)OC(c1ccc(C(=O)O)cc1)Nc1ccc(Br)cc1-2 (stereo not given)	4	-12
Cc1ccc(C2CC(c3ccc(C)c(C)c3)=NN2C(=O)CN(C)C(=O)C2CC2)cc1 (stereo not given)	6	2
Cc1ccc(-c2noc(C3CCCN3S(=O)(=O)c3cc(C)ccc3C)n2)cc1 (stereo not given)	-23	2
COc1cc(C2=NOC(C(=O)NC3CCCC3)C2)cc(OC)c1OC (stereo not given)	-9	-5
CC(C)Sc1ccc(CC(=O)NCC2CCN(c3ncccn3)CC2)cc1	-1	-14
O=C(c1cc(F)c(F)cc1Cl)N1CCN(c2ccc([N+](=O)[O-])c(N3CCCCC3)c2)CC1	5	-2
CCC(C(=O)Nc1ncc(S(=O)(=O)c2ccc([N+](=O)[O-])cc2)s1)c1ccccc1 (stereo not given)	61*	-2
CCC(Cc1ccccc1)NC(N)=O (stereo not given)	-2	-6
O=C1CC(c2ccccc2)CC2=C1C(c1ccc(C(F)(F)F)cc1)Nc1ccccc1N2 (stereo not given)	86*	-2
COc1ccc(C(=O)Nc2ccc3nn(-c4ccccc4)nc3c2)cc1OC	1	-8
SMILES	mHTT CaM bind	Pf apPOL block
O=C(Nc1ccccc1C(F)(F)F)C1CC(c2ccccc2F)=NO1 (stereo not given)	-18	3
Cc1c(F)cccc1N1CCC(C(=O)NCc2ccccc2)C1=O (stereo not given)	-4	-10
O=C(NCCC1=CCCCC1)c1ccc2ncnc(N3CCOCC3)c2c1	17	4
CC1=NN(c2cccc(Cl)c2)C(=O)/C1=C/c1ccc(Cl)c([N+](=O)[O-])c1	76*	3
COc1ccc(C(C)=O)cc1N1C(=O)C2C3C=CC(CO)(O3)C2C1=O (stereo not given)	-6	-3
c1ccc2c(CCc3ccncc3)c[nH]c2c1	5	6
CCCC(C(=O)O)N1C(=O)C(=CC=Cc2ccco2)SC1=S (stereo not given)	84*	92*
O=C(Cc1ccc(Cl)cc1)NCC(=O)N1CCOC(c2ccccc2)C1 (stereo not given)	0	-8
CC(Sc1nc(N2CCOCC2)c2c(c1C#N)CCCC2)C(=O)O (stereo not given)	-1	-1
COc1ccc(OC)c(CNc2ccc([N+](=O)[O-])cc2C)c1	51*	5
O=C1C=CC(=NS(=O)(=O)c2cccc(C(=O)O)c2)C=C1	58*	59*
O=C1CCCC2=C1C(c1ccc(O)cc1)C1=C(CCCC1=O)O2	-2	0
Cc1ccccc1-c1nc(C2CCN(S(=O)(=O)c3ccc(F)c(F)c3)CC2)no1	-4	-2
O=c1oc2cc(Br)ccc2n1CN1CCCCC1	-3	0
CC(=O)c1ccc(N2CCN(Cc3ccc(N(C)C)cc3)CC2)cc1	36	-2
CC1CCN(Cc2csc(N3CCN(C(=O)c4ccc(F)cc4)CC3)n2)CC1	-3	-2
COCC(=O)N1CCN(c2cc(Cl)ccc2C)C(=O)C1C (stereo not given)	-6	-5
CCCCCCN1C[C@H](O)[C@@H](n2cc(-c3ccc(F)cc3)nn2)C[C@@H]1c1ccccc1	4	-4
CCCNc1cc(N2CCC(CCC(=O)Nc3ccc4c(c3)OCCO4)CC2)ncn1	9	-4
CC12CCC3c4ccc(O)cc4CCC3C1CC(=Cc1ccc(Cl)cc1)C2O (stereo not given)	100*	-9
